Test results from PubChem BioAssay (NCI).
About 83,000 compounds went through this panel and 20% of them were active in at least one assay; those are over-represented in the sample as a whole.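 Method: cells in 96-well plates; compound added at one concentration; 48 h incubation; percent growth measured; values under 10 scored active.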 The source made the active and inactive calls.

system: HCC-2998 colon; assay: NCI-60 one-dose screen, 48 h (100 = growth as untreated, 0 = no growth, -100 = all killed); conditions: 10 µM unless noted

| SMILES | growth |
| --- | --- |
| COc1ccc(N2CCN(C(=O)CSc3ccc(-c4nc5cc(C)c(C)cc5[nH]4)cn3)CC2)cc1 | 94.2% (inactive) |
| COc1ccc(Cn2cc3c(c2-c2ccccc2)CCCc2cnoc2-3)cc1 | 87.9% (inactive) |
| O=C1Nc2ccc(Cl)cc2/C1=C/c1ccc(OCc2ccc(Br)cc2F)cc1 | 112% (inactive) |
| Nc1nc(-c2cccc([N+](=O)[O-])c2)c(N=Nc2ccccc2Cl)s1 | 107% (inactive) |
| Oc1ccc(-c2nnc(SCc3ccc(O)c4ncccc34)o2)cc1 | 22.5% (inactive) |
| Oc1ccc(CSc2nnc(-c3ccccc3)n2-c2ccccc2)c2cccnc12 | 26.9% (inactive) |
| Oc1ccc(-c2nnc(SCc3ccc(O)c4ncccc34)n2-c2ccccc2)cc1 | 27.3% (inactive) |
| O=C1[C@@H]2Cc3c([nH]c4ccccc34)[C@H](c3c(Cl)cccc3Cl)N2C(=O)CN1C1CCN(Cc2ccccc2)CC1 | 10.6% (inactive) |
| CC1COc2c(N3CCN(C)CC3)c(F)cc3c(=O)c(C(=O)N/N=C/c4cc[nH]c4)cn1c23 (stereo unspecified) | 22.6% (inactive) |
| COc1cc(C(=O)C[n+]2ccc3ccccc3c2)cc(OC)c1OC | 103% (inactive) |
| O=C(NNc1nc2cc(F)cc(F)c2n2cccc12)c1ncccn1 | 51.9% (inactive) |
| O=C(N/N=C\c1ccc(Cl)cc1)c1ccc2nc(-c3ccc(Br)cc3)[nH]c2c1 | -42.5% (active) |
| C=CCn1c(SCC(=O)Nc2cccc(C(=O)/C=C/c3ccc(C)cc3)c2)nc2ccccc2c1=O | 87.2% (inactive) |
| CCOC(=O)c1c(NCC(=O)Nc2ccc(Br)cc2)sc2c1CCCC2 | 67.9% (inactive) |
| O=c1[nH]c(CNc2ccc(NCc3c(-c4ccccc4)no[n+]3[O-])cc2)nc2c1cnn2-c1ccccc1 | 84.4% (inactive) |
| CCNC(=O)Oc1ccc(/C(=C(/C)c2ccccc2)c2ccc(OCCN3CCCC3)cc2)cc1 | 93.4% (inactive) |
| O=C(CCCCCCN1CC(=O)N2[C@@H](c3ccccc3)c3[nH]c4ccccc4c3C[C@H]2C1=O)NO | 85.8% (inactive) |
| Cc1cc(-c2ccc3nc(N)sc3c2)nc2ccc3[nH]ncc3c12 | 66.3% (inactive) |
| CCN1C(=O)N(CC)C2SC(N/N=C/c3ccccc3F)=NC21 (stereo unspecified) | 17.1% (inactive) |

| SMILES | growth |
| --- | --- |
| COc1ccc(NC2=C(Cl)C(=O)C(C)=C(C)C2=O)cc1 | 101% (inactive) |
| Oc1ccccc1-c1nnc(SCc2ccc(O)c3ncccc23)n1-c1ccccc1 | 29% (inactive) |
| Cc1ccc(NC(=O)c2cc(/C=C/C(=O)NO)cc(C(F)(F)F)c2)cc1Nc1nccc(-c2cccnc2)n1 | -0.0369% (active) |
| Cc1nn(-c2ccc(Br)cc2)c2nc(CCl)[nH]c(=O)c12 | 105% (inactive) |
| CCn1c2ccc(/C=N/NS(=O)(=O)CCN(C)C)cc2c2cc(/C=N/NS(=O)(=O)CCN(C)C)ccc21 | 104% (inactive) |
| CC(C)Sc1nc(NC2CC2)c(C#N)c(-c2ccccc2)n1 | 89.9% (inactive) |
| CCOC(=O)c1nn(-c2ccccc2)c(=O)c2c(N)c(C#N)c(-c3cccs3)cc12 | 78.2% (inactive) |
| COc1cc(/C=N/n2cnc3oc(-c4ccccc4)cc3c2=N)cc(CN2CCCC2)c1O | 98.5% (inactive) |
| Oc1ccccc1/C=N/Nc1nc(N/N=C/c2ccccc2O)nc(N2CCOCC2)n1 | 58.9% (inactive) |
| O=C1C[C@@H](c2ccccc2)Oc2c(Cc3ccccc3O)c(O)c(Cc3cc(Cc4cc(Cc5ccccc5O)ccc4O)ccc3O)c(O)c21 | 106% (inactive) |
| N/C(=N\OC(=O)CSc1nc2ccccc2s1)c1ccc(Cl)cc1 | 105% (inactive) |
| O=C(NNc1nc2cc(F)cc(F)c2n2cccc12)c1ccncn1 | 57.5% (inactive) |
| CCCC(=O)NC(c1cccnc1)c1cc(Cl)c2cccnc2c1O (stereo unspecified) | 51.2% (inactive) |
| COc1cc(-c2nc(SCc3ccc(C)cc3)[nH]c(=O)c2C#N)ccc1OCc1ccccc1 | 117% (inactive) |
| Cc1nn(-c2ccccc2)cc1/C=N/Nc1nc(Nc2ccccc2)nc(Nc2ccc(S(N)(=O)=O)cc2)n1 | -17.2% (active) |
| COc1cc2c3c(n(CCCNC4CCCCC4)c(=O)c2cc1OC)-c1cc2c(cc1C3=O)OCO2 | 73.3% (inactive) |
| COc1cc(O)c2c(c1)/C=C/C[C@H](O)[C@H](O)C(=O)/C=C\C[C@H](C)OC2=O | -41.9% (active) |
| COc1cc(C2CC(c3ccc(Nc4nc(NCCO)nc(Nc5ccc(Cl)cc5)n4)cc3)=Nc3c(N)nc(N)nc3N2)cc(OC)c1OC (stereo unspecified) | 94.5% (inactive) |
| O=C(c1ccc(O)cc1)[C@@H]1[C@@H]2CCCN2[C@@]2(C(=O)N(C(=O)c3ccc(F)cc3)c3ccccc32)[C@H]1c1ccc(F)cc1 | 108% (inactive) |

system: KM12 colon; assay: as above; conditions: 10 µM unless noted

| SMILES | growth |
| --- | --- |
| COc1ccc(N2CCN(C(=O)CSc3ccc(-c4nc5cc(C)c(C)cc5[nH]4)cn3)CC2)cc1 | 53.2% (inactive) |
| COc1ccc(Cn2cc3c(c2-c2ccccc2)CCCc2cnoc2-3)cc1 | 32% (inactive) |
| O=C1Nc2ccc(Cl)cc2/C1=C/c1ccc(OCc2ccc(Br)cc2F)cc1 | 101% (inactive) |
| Nc1nc(-c2cccc([N+](=O)[O-])c2)c(N=Nc2ccccc2Cl)s1 | 67.4% (inactive) |
| Oc1ccc(-c2nnc(SCc3ccc(O)c4ncccc34)o2)cc1 | 9.65% (active) |
| Oc1ccc(CSc2nnc(-c3ccccc3)n2-c2ccccc2)c2cccnc12 | 14.1% (inactive) |
| Oc1ccc(-c2nnc(SCc3ccc(O)c4ncccc34)n2-c2ccccc2)cc1 | 17.3% (inactive) |
| O=C1[C@@H]2Cc3c([nH]c4ccccc34)[C@H](c3c(Cl)cccc3Cl)N2C(=O)CN1C1CCN(Cc2ccccc2)CC1 | 30.2% (inactive) |
| CC1COc2c(N3CCN(C)CC3)c(F)cc3c(=O)c(C(=O)N/N=C/c4cc[nH]c4)cn1c23 (stereo unspecified) | 46.4% (inactive) |
| COc1cc(C(=O)C[n+]2ccc3ccccc3c2)cc(OC)c1OC | 96.1% (inactive) |
| O=C(NNc1nc2cc(F)cc(F)c2n2cccc12)c1ncccn1 | 22.3% (inactive) |
| O=C(N/N=C\c1ccc(Cl)cc1)c1ccc2nc(-c3ccc(Br)cc3)[nH]c2c1 | -23.2% (active) |
| C=CCn1c(SCC(=O)Nc2cccc(C(=O)/C=C/c3ccc(C)cc3)c2)nc2ccccc2c1=O | 74.5% (inactive) |
| CCOC(=O)c1c(NCC(=O)Nc2ccc(Br)cc2)sc2c1CCCC2 | 70.2% (inactive) |
| O=c1[nH]c(CNc2ccc(NCc3c(-c4ccccc4)no[n+]3[O-])cc2)nc2c1cnn2-c1ccccc1 | 73.3% (inactive) |
| CCNC(=O)Oc1ccc(/C(=C(/C)c2ccccc2)c2ccc(OCCN3CCCC3)cc2)cc1 | 81.8% (inactive) |
| O=C(CCCCCCN1CC(=O)N2[C@@H](c3ccccc3)c3[nH]c4ccccc4c3C[C@H]2C1=O)NO | 65.2% (inactive) |
| Cc1cc(-c2ccc3nc(N)sc3c2)nc2ccc3[nH]ncc3c12 | 34.6% (inactive) |
| CCN1C(=O)N(CC)C2SC(N/N=C/c3ccccc3F)=NC21 (stereo unspecified) | 11.8% (inactive) |

| SMILES | growth |
| --- | --- |
| COc1ccc(NC2=C(Cl)C(=O)C(C)=C(C)C2=O)cc1 | 72.3% (inactive) |
| Oc1ccccc1-c1nnc(SCc2ccc(O)c3ncccc23)n1-c1ccccc1 | 15.4% (inactive) |
| Cc1ccc(NC(=O)c2cc(/C=C/C(=O)NO)cc(C(F)(F)F)c2)cc1Nc1nccc(-c2cccnc2)n1 | 16.4% (inactive) |
| Cc1nn(-c2ccc(Br)cc2)c2nc(CCl)[nH]c(=O)c12 | 83.6% (inactive) |
| CCn1c2ccc(/C=N/NS(=O)(=O)CCN(C)C)cc2c2cc(/C=N/NS(=O)(=O)CCN(C)C)ccc21 | 106% (inactive) |
| CC(C)Sc1nc(NC2CC2)c(C#N)c(-c2ccccc2)n1 | 97.5% (inactive) |
| CCOC(=O)c1nn(-c2ccccc2)c(=O)c2c(N)c(C#N)c(-c3cccs3)cc12 | 80.4% (inactive) |
| COc1cc(/C=N/n2cnc3oc(-c4ccccc4)cc3c2=N)cc(CN2CCCC2)c1O | 11.2% (inactive) |
| Oc1ccccc1/C=N/Nc1nc(N/N=C/c2ccccc2O)nc(N2CCOCC2)n1 | 52.7% (inactive) |
| O=C1C[C@@H](c2ccccc2)Oc2c(Cc3ccccc3O)c(O)c(Cc3cc(Cc4cc(Cc5ccccc5O)ccc4O)ccc3O)c(O)c21 | 92.8% (inactive) |
| N/C(=N\OC(=O)CSc1nc2ccccc2s1)c1ccc(Cl)cc1 | 101% (inactive) |
| O=C(NNc1nc2cc(F)cc(F)c2n2cccc12)c1ccncn1 | 21.6% (inactive) |
| CCCC(=O)NC(c1cccnc1)c1cc(Cl)c2cccnc2c1O (stereo unspecified) | 30.7% (inactive) |
| COc1cc(-c2nc(SCc3ccc(C)cc3)[nH]c(=O)c2C#N)ccc1OCc1ccccc1 | 102% (inactive) |
| Cc1nn(-c2ccccc2)cc1/C=N/Nc1nc(Nc2ccccc2)nc(Nc2ccc(S(N)(=O)=O)cc2)n1 | 9.04% (active) |
| COc1cc2c3c(n(CCCNC4CCCCC4)c(=O)c2cc1OC)-c1cc2c(cc1C3=O)OCO2 | 57.4% (inactive) |
| COc1cc(O)c2c(c1)/C=C/C[C@H](O)[C@H](O)C(=O)/C=C\C[C@H](C)OC2=O | 19.1% (inactive) |
| COc1cc(C2CC(c3ccc(Nc4nc(NCCO)nc(Nc5ccc(Cl)cc5)n4)cc3)=Nc3c(N)nc(N)nc3N2)cc(OC)c1OC (stereo unspecified) | 61.9% (inactive) |
| O=C(c1ccc(O)cc1)[C@@H]1[C@@H]2CCCN2[C@@]2(C(=O)N(C(=O)c3ccc(F)cc3)c3ccccc32)[C@H]1c1ccc(F)cc1 | 100% (inactive) |
